Data on 15 sequences can be found in PMC3218832.

Targets include RELARELA (p65 homodimer) (Homo sapiens, UniProt Q04206 1-307); p50p50 homodimer (Homo sapiens, UniProt P19838 7-356); RELB subunit;p50 subunit (Homo sapiens;Homo sapiens, UniProt Q01201;P19838 120-401;7-356).
Common to all, as to assay: protein binding microarray; high values mean tight binding
Conditions in all cases: dsDNA, one strand shown

The next assay deals with T1, p52p52 homodimer (Homo sapiens, UniProt Q00653 4-332).
T1 sequence: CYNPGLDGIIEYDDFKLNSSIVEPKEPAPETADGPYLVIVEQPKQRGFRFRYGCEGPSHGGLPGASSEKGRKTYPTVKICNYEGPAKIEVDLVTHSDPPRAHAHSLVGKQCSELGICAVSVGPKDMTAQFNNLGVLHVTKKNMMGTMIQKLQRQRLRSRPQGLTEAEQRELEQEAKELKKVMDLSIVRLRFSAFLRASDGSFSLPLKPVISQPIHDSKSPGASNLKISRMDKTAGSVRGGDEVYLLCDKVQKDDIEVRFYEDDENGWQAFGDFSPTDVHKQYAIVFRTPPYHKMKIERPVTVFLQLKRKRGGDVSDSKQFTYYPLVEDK

Assay [1] has as its target RELA (p65) subunit of heterodimer;p50 subunit (Homo sapiens;Homo sapiens, UniProt Q04206;P19838 1-307;7-356).
The target of assay [2] is RELA (p65) subunit of heterodimer;p52 subunit (Homo sapiens;Homo sapiens, UniProt Q04206;Q00653 1-307;4-332).
The target in a further assay is T2, RELB subunit;p52 subunit (Homo sapiens;Homo sapiens, UniProt Q01201;Q00653 120-401;4-332).
T2 sequence 1: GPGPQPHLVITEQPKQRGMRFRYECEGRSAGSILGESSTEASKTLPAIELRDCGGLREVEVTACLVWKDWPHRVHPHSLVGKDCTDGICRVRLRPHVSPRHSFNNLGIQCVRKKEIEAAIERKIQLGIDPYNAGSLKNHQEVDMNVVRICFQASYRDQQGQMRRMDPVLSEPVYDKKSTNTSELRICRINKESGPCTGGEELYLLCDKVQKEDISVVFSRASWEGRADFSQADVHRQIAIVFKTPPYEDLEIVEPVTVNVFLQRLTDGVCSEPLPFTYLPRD
T2 sequence 2: T1 sequence

Assay [3] addresses C-Rel subunit;p50 subunit (Homo sapiens;Homo sapiens, UniProt Q04864;P19838 1-285;7-356).
Assay [4] deals with T3, C-Rel subunit;p52 subunit (Homo sapiens;Homo sapiens, UniProt Q04864;Q00653 1-285;4-332).
T3 sequence 1: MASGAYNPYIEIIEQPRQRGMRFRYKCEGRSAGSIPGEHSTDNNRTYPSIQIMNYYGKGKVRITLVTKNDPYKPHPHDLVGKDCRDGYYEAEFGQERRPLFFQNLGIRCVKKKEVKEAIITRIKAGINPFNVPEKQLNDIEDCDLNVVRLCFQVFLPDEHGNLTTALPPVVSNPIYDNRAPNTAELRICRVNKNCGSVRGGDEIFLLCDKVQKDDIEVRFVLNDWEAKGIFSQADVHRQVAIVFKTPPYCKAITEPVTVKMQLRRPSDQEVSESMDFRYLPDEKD
T3 sequence 2: T1 sequence

p50p50 homodimer, sequence (P19838 7-356): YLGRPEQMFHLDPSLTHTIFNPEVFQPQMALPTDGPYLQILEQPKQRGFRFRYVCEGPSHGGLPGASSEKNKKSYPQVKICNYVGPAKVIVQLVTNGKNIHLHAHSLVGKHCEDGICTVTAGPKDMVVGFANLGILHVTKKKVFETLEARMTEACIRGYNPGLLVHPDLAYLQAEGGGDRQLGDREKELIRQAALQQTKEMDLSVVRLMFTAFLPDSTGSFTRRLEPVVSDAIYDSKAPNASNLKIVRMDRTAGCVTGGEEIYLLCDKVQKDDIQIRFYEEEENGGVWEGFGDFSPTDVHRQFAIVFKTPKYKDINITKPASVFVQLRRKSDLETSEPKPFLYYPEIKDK
RELARELA (p65 homodimer), sequence (Q04206 1-307): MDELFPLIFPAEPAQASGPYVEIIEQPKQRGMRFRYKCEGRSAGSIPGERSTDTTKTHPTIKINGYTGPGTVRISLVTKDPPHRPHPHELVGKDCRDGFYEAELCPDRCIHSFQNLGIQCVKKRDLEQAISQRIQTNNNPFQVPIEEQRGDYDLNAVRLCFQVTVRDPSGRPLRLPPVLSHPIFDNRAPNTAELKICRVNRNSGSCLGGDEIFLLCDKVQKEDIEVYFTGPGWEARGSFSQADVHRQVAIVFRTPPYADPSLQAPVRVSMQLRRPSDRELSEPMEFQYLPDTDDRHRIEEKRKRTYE
RELA (p65) subunit of heterodimer;p50 subunit, sequence (Q04206 1-307, chain 1 of 2): as the sequence (Q04206 1-307) above
RELA (p65) subunit of heterodimer;p50 subunit, sequence (P19838 7-356, chain 2 of 2): as the sequence (P19838 7-356) above

For the sequence GAGTTCTCCCC, the binding signal with RELARELA (p65 homodimer) was determined as 0.519 z-score; with p50p50 homodimer, 1.01 z-score; with p52p52 homodimer, 0.732 z-score; in assay [1] it was 1.01 z-score; in assay [2], 1.01 z-score; with RELB subunit;p50 subunit it was 1.23 z-score. Moreover, the binding signal is 1.07 z-score with RELB subunit;p52 subunit, 1.15 z-score in [3] and 0.673 z-score in [4].

As to GAATGGATCCC, the binding signal with RELARELA (p65 homodimer) was -0.423 z-score; with p50p50 homodimer, -0.946 z-score; with p52p52 homodimer, -0.505 z-score; in assay [1] it was -0.796 z-score; in [2], -0.763 z-score; with RELB subunit;p50 subunit, -0.777 z-score. Also, the binding signal with RELB subunit;p52 subunit was -0.774 z-score; in assay [3], -1.02 z-score; in assay [4], -0.839 z-score.

On to CGGTGCTTCCC, for which the binding signal in the assay with RELARELA (p65 homodimer) stood at 0.809 z-score; in the assay with p50p50 homodimer, 0.562 z-score; in the assay with p52p52 homodimer, 2.72 z-score; in [1] it was 1.22 z-score; in assay [2] it was 1.98 z-score; with RELB subunit;p50 subunit, 1.09 z-score. For the same sequence, the binding signal with RELB subunit;p52 subunit turned out to be 2.06 z-score; in assay [3], 0.924 z-score; in [4], 2.22 z-score.

Regarding AGGATACCCCC, the binding signal in the assay with RELARELA (p65 homodimer) was 0.417 z-score; with p50p50 homodimer, 1.14 z-score; in the assay with p52p52 homodimer it was 0.992 z-score; in [1] it was 1.34 z-score; in [2] it was 1.29 z-score; with RELB subunit;p50 subunit, 1.01 z-score. For the same sequence, the values for the binding signal (in the assay with RELB subunit;p52 subunit; in assay [3]; in assay [4]) were 1.54 z-score, 0.882 z-score and 1.24 z-score, respectively.

In the case of AAAGGCCTCCC, the binding signal was -1.18 z-score with RELARELA (p65 homodimer); -0.959 z-score with p50p50 homodimer; -0.552 z-score in the assay with p52p52 homodimer; -0.794 z-score in assay [1]; -0.782 z-score in assay [2]; -0.857 z-score with RELB subunit;p50 subunit. Also, the binding signal was -0.868 z-score with RELB subunit;p52 subunit, -1.17 z-score in assay [3] and -0.735 z-score in assay [4].

As for CGGTGGTTCCT, the binding signal with RELARELA (p65 homodimer) turned out to be 0.0744 z-score; with p50p50 homodimer, 0.731 z-score; with p52p52 homodimer, 1.05 z-score; in assay [1] it was 0.41 z-score; in [2] it was 0.701 z-score; with RELB subunit;p50 subunit, 0.293 z-score. Further, the binding signal is 0.552 z-score in the assay with RELB subunit;p52 subunit, -0.0201 z-score in assay [3] and 0.719 z-score in assay [4].

CAAGAGTCCCC: the binding signal was determined as 0.465 z-score with RELARELA (p65 homodimer); 1.31 z-score with p50p50 homodimer; 1.01 z-score with p52p52 homodimer; 1.4 z-score in [1]; 1.06 z-score in [2]; 1.44 z-score with RELB subunit;p50 subunit. Besides, the results for the binding signal (with RELB subunit;p52 subunit; in [3]; in assay [4]) were 1.28 z-score, 0.916 z-score and 0.77 z-score, respectively.

For the sequence GGATGAACCCT, the binding signal was -0.273 z-score in the assay with RELARELA (p65 homodimer); -1.25 z-score in the assay with p50p50 homodimer; -0.595 z-score with p52p52 homodimer; -0.588 z-score in assay [1]; -0.76 z-score in assay [2]; -0.936 z-score with RELB subunit;p50 subunit. For the same sequence, the binding signal with RELB subunit;p52 subunit is -0.814 z-score; in assay [3], -1.23 z-score; in assay [4], -0.571 z-score.

For CGAGTTTCCCT, the binding signal in the assay with RELARELA (p65 homodimer) is 1.14 z-score; in the assay with p50p50 homodimer, 1.12 z-score; with p52p52 homodimer, 1.17 z-score; in assay [1], 1.16 z-score; in assay [2], 1.16 z-score; with RELB subunit;p50 subunit it was 1.04 z-score. Further, the binding signal worked out at 1.42 z-score in the assay with RELB subunit;p52 subunit, 1.07 z-score in [3] and 0.975 z-score in assay [4].

For CGAAACCCCCT, the binding signal with RELARELA (p65 homodimer) was determined as 0.503 z-score; in the assay with p50p50 homodimer it was 1.69 z-score; with p52p52 homodimer, 2 z-score; in assay [1], 2.24 z-score; in [2], 2.14 z-score; in the assay with RELB subunit;p50 subunit, 2.22 z-score. Further, the binding signal came out at 2.21 z-score with RELB subunit;p52 subunit, 1.52 z-score in assay [3] and 2.21 z-score in assay [4].

AAAAAGCTCCT: the binding signal with RELARELA (p65 homodimer) is -0.678 z-score; with p50p50 homodimer, -1.47 z-score; with p52p52 homodimer, -0.675 z-score; in [1], -1.01 z-score; in assay [2], -1.04 z-score; with RELB subunit;p50 subunit, -1.17 z-score. The binding signal with RELB subunit;p52 subunit was -1.06 z-score; in [3], -1.49 z-score; in assay [4], -1.07 z-score.

Consider CGAGTTCTCCC, for which the binding signal with RELARELA (p65 homodimer) was 0.00528 z-score; with p50p50 homodimer, 0.1 z-score; with p52p52 homodimer it was -0.0592 z-score; in assay [1] it was 0.0957 z-score; in assay [2], -0.132 z-score; with RELB subunit;p50 subunit, 0.367 z-score. Besides, the values for the binding signal (with RELB subunit;p52 subunit; in assay [3]; in [4]) were 0.182 z-score, -0.0444 z-score and -0.16 z-score, respectively.

Regarding GGATAATCCCC, the binding signal with RELARELA (p65 homodimer) was 1.81 z-score; with p50p50 homodimer, 1.26 z-score; with p52p52 homodimer it was 2.24 z-score; in [1] it was 2.07 z-score; in [2], 1.79 z-score; in the assay with RELB subunit;p50 subunit it was 1.79 z-score. Besides, the figures for the binding signal (in the assay with RELB subunit;p52 subunit; in assay [3]; in assay [4]) were 1.9 z-score, 1.51 z-score and 1.45 z-score, respectively.

With AGAAGGCCCCT, the binding signal with RELARELA (p65 homodimer) is -0.756 z-score; with p50p50 homodimer, 0.412 z-score; with p52p52 homodimer, 0.0419 z-score; in assay [1] it was 0.306 z-score; in assay [2] it was 0.149 z-score; in the assay with RELB subunit;p50 subunit it was 0.0369 z-score. Besides, the binding signal with RELB subunit;p52 subunit was 0.0992 z-score; in assay [3] it was -0.139 z-score; in [4], 0.0154 z-score.

In the case of GAAGGAACCCT, the binding signal with RELARELA (p65 homodimer) is -0.526 z-score; in the assay with p50p50 homodimer, -1.31 z-score; with p52p52 homodimer, -0.566 z-score; in [1], -0.887 z-score; in assay [2] it was -0.818 z-score; in the assay with RELB subunit;p50 subunit it was -0.996 z-score. In addition, the binding signal in the assay with RELB subunit;p52 subunit was -0.793 z-score; in assay [3] it was -1.1 z-score; in assay [4], -0.694 z-score.
